Bioassay records as filed in PubChem BioAssay.
PAX8 inh HTS = PAX8 transcriptional activity inhibition | AID 652154 | RMG-I TPO-luciferase reporter, SteadyGlo, 24 h | inhibition, % at 12.6 µM | 1.2% of 360,000 active;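 active = mean replicate inhibition at least 60% with every replicate also reaching 60%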;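 note: luciferase light reporting Pax8 driven TPO promoter activity; plate controls were median of neutral control wells for no effect and mitoxantrone controls for full effect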
CFTR F508del cor = CFTR F508del correction in bronchial cells. CFBE cells, YFP halide quenching; stimulated with forskolin plus potentiator P3; % fluorescence drop versus neutral controls. activity (quench increase), % at 7.58 µM. 0.36% of 350,000 active. AID 720511;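 active = mean added fluorescence quench of at least 8% versus neutral control, with both replicates also reaching 8%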;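 note: cells transiently co-express mutant CFTR-F508del with the halide-sensitive YFP; corrector assay measuring rescue of mutant channel to the surface after 24 h compound exposure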
EWS-Fli block = inhibitors of EWS/Fli oncoprotein transcriptional activity; inhibition, % at 12.6 µM; A673 NR0B1-luciferase reporter, viability-normalised; AID 651661; 0.67% of 350,000 active;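 active = mean inhibition of at least 50% after viability correction, with every replicate also passing that limit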;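 note: firefly luciferase signal divided by Alamar Blue viability fluorescence both relative to DMSO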
GAA850 FXN act = activators of GAA850 frataxin (FXN) promoter. HEK293 lucGAA850 FXN promoter luciferase reporter, 24 h; percent of 10 µM SAHA response. activation, % at 6 µM. 0.56% of 360,000 active. AID 540364;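 active = activation above the average of all compounds screened plus 3 SD, cutoff fixed separately per campaign, cut at about 7.5% in these data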;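 note: 0% = DMSO wells and 100% = 10 µM SAHA wells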
Env fusion inh = blocks HIV Env-driven cell-cell fusion. HeLa-JRFL Env/CEM21 cell fusion, luciferase. inhibition, % at 12.3 µM. 1.1% of 360,000 active. AID 651610;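 active = mean replicate inhibition score of at least 50 and every replicate individually at or above 50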;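 note: 0% = plate neutral controls and 100% = maraviroc near 300 nM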
* marks the source's active call; other numbers are inactive results; [ ] = another dose, or the depositor's remark. Shown are actives, neighbours in structure and some others; about 2.5% of the full set was active somewhere.

Results for CCN1CCN(c2cc(C)c3cc(NC(=O)c4ccc(OC)c(OC)c4)ccc3n2)CC1 ?
PAX8 inh HTS: 57; CFTR F508del cor: 13*; EWS-Fli block: 47; GAA850 FXN act: -2; Env fusion inh: -41

Results for COc1ccc(/C=N/Nc2cc(N3CCCC3)nc(N3CCCC3)n2)cc1 ?
PAX8 inh HTS: 68*; CFTR F508del cor: 5; EWS-Fli block: 6; GAA850 FXN act: 1; Env fusion inh: 5

How did CC1CCN(S(=O)(=O)N2CCCC(C(=O)NCc3ccccc3Cl)C2)CC1 (centres undefined) do in these assays?
PAX8 inh HTS: 3; CFTR F508del cor: 9.6*; EWS-Fli block: 1; GAA850 FXN act: 1; Env fusion inh: 15

How did CC(C)(C)c1ccc(OCC(=O)NCC(c2cccs2)N2CCOCC2)cc1 (centres undefined) do in these assays?
CFTR F508del cor: 2; EWS-Fli block: 2; GAA850 FXN act: 2; Env fusion inh: 62*

How did O=C1C=CC(=O)C(CNc2ccc(C(=O)OCc3ccccc3)cc2)=C1 do in these assays?
PAX8 inh HTS: 1; CFTR F508del cor: -2; EWS-Fli block: 59*; GAA850 FXN act: -4; Env fusion inh: 47

Results for CN1c2ccc(-c3ccc(C#N)cc3)cc2[C@@H]2[C@@H](CCN2S(=O)(=O)c2cccc(F)c2)[C@H]1CO ?
PAX8 inh HTS: 11; CFTR F508del cor: 2; EWS-Fli block: 9

What do the screens show for `COCCNC(=O)C[C@H]1CC[C@@H]2[C@H](COc3ccc(NC(=O)Nc4ccccc4)cc3C(=O)N2C)O1`?
PAX8 inh HTS: 5; CFTR F508del cor: 1; EWS-Fli block: -9; Env fusion inh: 3[16.7 µM]

What do the screens show for `O=C(/C=C/c1ccccn1)c1cc(Cl)cc(Cl)c1O`?
PAX8 inh HTS: 63*; CFTR F508del cor: 2; EWS-Fli block: 1; GAA850 FXN act: -3; Env fusion inh: -15

Results for O=C1CN(Cc2ccc(F)cc2)C[C@@H]2[C@@H](c3ccc(Br)cc3)[C@@H](CO)N12 ?
PAX8 inh HTS: 73*; CFTR F508del cor: 6; EWS-Fli block: 4

What do the screens show for `C[C@@H]1CN([C@H](C)CO)C(=O)c2cc(N(C)C)ccc2O[C@H]1CN(C)C`?
PAX8 inh HTS: 4; CFTR F508del cor: -5; EWS-Fli block: 6; Env fusion inh: 0[16.7 µM]

What do the screens show for `CCSc1ncc(Cl)c(C(=O)Nc2ccc(S(=O)(=O)Nc3ncccn3)cc2)n1`?
PAX8 inh HTS: -9; CFTR F508del cor: -1; EWS-Fli block: -2; GAA850 FXN act: 0; Env fusion inh: 10

How did Cc1ccc(-c2ccc3c(c2)O[C@@H](CN(C)Cc2ccncc2)[C@H](C)CN([C@H](C)CO)S3(=O)=O)cc1 do in these assays?
CFTR F508del cor: 6; EWS-Fli block: 74*; Env fusion inh: 90*[16.7 µM]

What do the screens show for `O=C1C=C(O)c2cccc(O)c2C1=O`?
CFTR F508del cor: -3; EWS-Fli block: 9; GAA850 FXN act: 1

What do the screens show for `C[C@@H]1CN([C@@H](C)CO)C(=O)c2cccc(NC(=O)c3ccncc3)c2O[C@@H]1CN(C)C(=O)Nc1ccccc1`?
PAX8 inh HTS: -12; CFTR F508del cor: -4; EWS-Fli block: -7

Results for COc1ccc(S(=O)(=O)N2CCCCN3[C@H](C2)[C@@H](c2ccc(C#CC(C)C)cc2)[C@@H]3CO)cc1 ?
PAX8 inh HTS: 91*; CFTR F508del cor: -1; EWS-Fli block: 11

What do the screens show for `CCN(CC)C(=O)c1ncn2c1C(=O)N[C@@H](C)C2`?
PAX8 inh HTS: -9; CFTR F508del cor: -2; EWS-Fli block: -3; Env fusion inh: 45

How did CN1C(=O)c2cc(NC(=O)c3cccc(Cl)c3)ccc2OC[C@H]2O[C@@H](CC(=O)NC3CCCCC3)CC[C@H]21 do in these assays?
PAX8 inh HTS: 16; CFTR F508del cor: -1; EWS-Fli block: 17; Env fusion inh: 56*[16.7 µM]

How did COc1ccc(NC(=O)N(C)C[C@H]2Oc3cc(-c4cccc(C(=O)N(C)C)c4)ccc3S(=O)(=O)N([C@@H](C)CO)C[C@H]2C)cc1 do in these assays?
PAX8 inh HTS: 0; CFTR F508del cor: 1; EWS-Fli block: -3; Env fusion inh: -34[16.7 µM]

Results for CCCCCCC[N+](CC)(CC)CCCCc1ccc(Cl)cc1 ?
PAX8 inh HTS: 87*; CFTR F508del cor: 0; EWS-Fli block: 19; GAA850 FXN act: -1; Env fusion inh: 6

How did COc1cc(/C=C2/SC(=S)N(Cc3ccccc3)C2=O)cc(Cl)c1O do in these assays?
PAX8 inh HTS: -23; CFTR F508del cor: 8.1*; EWS-Fli block: 14; GAA850 FXN act: -1; Env fusion inh: -13
